Assay results published in the supplement of paper PMC8540655.
Values without a mark were called inactive.

Tested on: Aedes aegypti larvae
Assay: larval motility relative to same well at 0 h (fraction); higher = more motile (less active compound), active = 0.4 or less
Conditions: 10 µM; 2 h
How it was run: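 Larvae (Aedes aegypti, hatched in pond salt solution with yeast at 25 °C and taken 18–24 h later) were plated at about 10 per 100 µL well. Compounds at 10 µM in 1% v/v DMSO were imaged with INVAPP at 0, 2 and 24 h, alongside solvent and larvicide controls on each plate. Reported relative motility is each well's score over its own starting score, as a median of three independent larval batches.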

Point of comparison: `COc1ccc2c(c1OC)C(=O)OC2C1c2c(cc3c(c2OC)OCO3)CCN1C` (configuration not stated), larval motility 0.987. Against it:
- CC[C@H]1OC(=O)[C@H](C)[C@@H](O[C@H]2C[C@@](C)(OC)[C@@H](O)[C@H](C)O2)[C@H](C)[C@@H](O[C@@H]2O[C@H](C)C[C@H](N(C)C)[C@H]2O)[C@](C)(O)C[C@@H](C)C(=O)[C@H](C)[C@@H](O)[C@]1(C)O — higher, 1.03
- O=C1C=C(c2ccccc2)S(=O)(=O)c2ccccc21 — lower, 0.748
- O=C(Nc1ccc(-c2ccccc2)cc1)C1=C(O)C(Cc2ccccc2)OC1=O (configuration not stated) — lower, 0.886
- Cc1cccc(CC(=O)N[C@H]2CCOC2=O)c1 — higher, 1.05
- CCc1cc(Nc2cc(=O)n(CCN3CCN(C(=O)c4ccccc4)CC3)c(=O)[nH]2)ccc1C — higher, 1.11
- COc1ccc(C[C@@H](C)[C@@H](C)Cc2ccc(OC)c(OC)c2)cc1OC — lower, 0.799
- COc1ccc(COc2cc3oc(=O)c4cc(C(C)O)ccc4c3cc2OC)cc1 (configuration not stated) — higher, 1.02
- Fc1ccc(-n2cc(Cn3c(-c4cccc(F)c4)nc4ccccc43)nn2)cc1 — lower, 0.761
- O=C(CCc1ccc2c(c1)OCO2)NCc1ccc(-c2ccccc2F)cc1 — lower, 0.778
- CC[C@@H](CO)NCCN[C@@H](CC)CO — lower, 0.527
- O=C(NCc1ccc(F)cc1)c1c(O)c2ncccc2[nH]c1=O — lower, 0.718
